Values joined by “and” are separate entries in the source; they are usually repeats but may differ in a detail not shown here. Equal entries are not always repeated. Hit rate of the full screen: of about 5,500 compounds, about 2,000 (36%) were called active. About 18% were inconclusive and are not listed. Cut-off read from the data, not from the text of the source: active = normalized growth mostly below about 0.91 (no sharp cut-off); inconclusive = no clear call, values can overlap the other calls; inactive = mostly above about 0.92. The list shows a part of the results.
Assay: chemical genetic growth profiling, strain panel (AID 1159580);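 note: tested at 20 µM; growth read once vehicle control cultures reached saturation at 30 °C; 1 = growth at the plate median or of vehicle wells; lower values mean less growth of the strain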
Conditions: S. cerevisiae deletion strains, growth OD

Measured: normalized growth

CC(C)/C(O)=C1/C(=O)O[C@@H](c2ccoc2)[C@]2(C)C(O)[C@@H](O)[C@@]34OC5(C)OC67CC(C)(C(O)[C@]6(O)[C@@H](O)[C@]3(O5)C12)[C@H](CC(=O)O)[C@]74C (stereo partly drawn)
inactive: locus YAL021C, strain ccr4, active compounds read low 0.945 | locus YAL026C, strain drs2, active compounds read low 1.01 | locus YAL030W, strain snc1, active compounds read low 0.979 | locus YBL061C, strain skt5, active compounds read low 1.01 | locus YBR009C, strain hhf1, active compounds read low 0.993 | locus YBR021W, strain FUR4, active compounds read low 0.991 | locus YBR023C, strain chs3, active compounds read low 0.992 | locus YBR171W, strain sec66, active compounds read low 1.01 | locus YBR229C, strain ROT2, active compounds read low 1 | locus YBR231C, strain swc5, active compounds read low 1.03 | locus YBR279W, strain paf1, active compounds read low 0.997 | locus YCL011C, strain gbp2, active compounds read low 0.975 | locus YCL016C, strain dcc1, active compounds read low 0.982 | locus YCL029C, strain bik1, active compounds read low 0.997 | locus YCL061C, strain MRC1, active compounds read low 0.998 | locus YCL069W, strain vba3, active compounds read low 0.981 | locus YCR088W, strain abp1, active compounds read low 0.994 | locus YDL005C, strain med2, active compounds read low 0.985 | locus YDL035C, strain GPR1, active compounds read low 0.993 | locus YDL040C, strain nat1, active compounds read low 0.995 | locus YDL074C, strain BRE1, active compounds read low 1 | locus YDL101C, strain DUN1, active compounds read low 1.01 | locus YDL185W, strain tfp1, active compounds read low 1.02 | locus YDL192W, strain arf1, active compounds read low 1.01 | locus YDR001C, strain nth1, active compounds read low 0.974 | locus YDR069C, strain doa4, active compounds read low 1.02 | locus YDR101C, strain arx1, active compounds read low 0.986 | locus YDR137W, strain rgp1, active compounds read low 0.992 | locus YDR150W, strain NUM1, active compounds read low 0.965 | locus YDR159W, strain sac3, active compounds read low 1.06 | locus YDR162C, strain NBP2, active compounds read low 1.01 | locus YDR195W, strain ref2 0.974 | locus YDR297W, strain sur2, active compounds read low 1.01 | locus YDR318W, strain mcm21, active compounds read low 1.01 | locus YDR334W, strain swr1, active compounds read low 0.988 | locus YDR335W, strain msn5, active compounds read low 0.987 | locus YDR388W, active compounds read low 1 | locus YDR392W, strain spt3, active compounds read low 0.933 | locus YDR502C, strain sam2, active compounds read low 1.01 | locus YEL003W, strain gim4, active compounds read low 1.01 | locus YEL037C, strain rad23, active compounds read low 0.99 | locus YEL061C, strain CIN8 (second series), active compounds read low 0.985 | locus YER015W, strain faa2, active compounds read low 1.01 | locus YER016W, strain bim1, active compounds read low 0.998 | locus YER110C, active compounds read low 1.01 | locus YER111C, strain swi4, active compounds read low 0.981 | locus YER155C, strain BEM2 (second series), active compounds read low 1.04 | locus YER155C, strain BEM2, active compounds read low 1 | locus YER167W, strain BCK2, active compounds read low 0.996 | locus YFR010W, strain ubp6, active compounds read low 1.01 | locus YGL078C, strain dbp3, active compounds read low 1.02 | locus YGL086W, strain mad1, active compounds read low 1 | locus YGL167C, strain pmr1, active compounds read low 0.993 | locus YGL173C, strain kem1, active compounds read low 1.02 | locus YGL227W, strain vid30, active compounds read low 0.993 | locus YGL240W, strain doc1, active compounds read low 1.02 | locus YGL248W, strain PDE1, active compounds read low 0.997 | locus YGL253W, strain hxk2, active compounds read low 1.01 | locus YGR135W, strain pre9, active compounds read low 1.02 | locus YGR229C, strain SMI1, active compounds read low 0.991 | locus YGR252W, strain gcn5, active compounds read low 0.988 | locus YHR013C, strain ard1, active compounds read low 0.976 | locus YHR027C, strain rpn1, active compounds read low 0.994 | locus YHR030C, strain SLT2, active compounds read low 0.951 | locus YHR079C, strain IRE1 (second series), active compounds read low 1.01 | locus YHR079C, strain IRE1, active compounds read low 0.984 | locus YHR094C, strain hxt1, active compounds read low 1.01 | locus YHR129C, strain ARP1, active compounds read low 0.999 | locus YHR142W, strain chs7, active compounds read low 0.945 | locus YHR200W, strain rpn10, active compounds read low 1.01 | locus YIL066C, strain RNR3, active compounds read low 0.991 | locus YIL073C, strain SPO22, active compounds read low 1.06 | locus YIL125W, strain kgd1, active compounds read low 1 | locus YIR030C, strain dcg1, active compounds read low 1.01 | locus YJL092W, strain hpr5, active compounds read low 0.989 | locus YJL095W, strain BCK1 (second series), active compounds read low 1 | locus YJL095W, strain BCK1, active compounds read low 1.03 and 0.971 | locus YJL115W, strain asf1, active compounds read low 0.977 | locus YJL129C, strain trk1, active compounds read low 0.997 | locus YJL134W, strain LCB3, active compounds read low 0.993 | locus YJL154C, strain vps35, active compounds read low 0.98 | locus YJL164C, strain tpk1, active compounds read low 0.958 | locus YJL166W, strain qcr8, active compounds read low 1 | locus YJL168C, strain set2, active compounds read low 1.01 | locus YJL187C, strain SWE1 (second series), active compounds read low 1.01 | locus YJR066W, strain TOR1, active compounds read low 0.926 | locus YJR075W, strain HOC1, active compounds read low 1 | locus YKL009W, strain mrt4, active compounds read low 1.02 | locus YKL068W, active compounds read low 0.999 | locus YKL085W, strain MDH1 (second series), active compounds read low 1.01 | locus YKL085W, strain MDH1, active compounds read low 1.01 | locus YKL160W, strain elf1, active compounds read low 0.962 | locus YKL190W, strain CNB1, active compounds read low 0.986 | locus YKR001C, strain vps1, active compounds read low 1.01 | locus YKR026C, strain gcn3, active compounds read low 0.994 | locus YKR091W, strain srl3, active compounds read low 0.991 | locus YLL001W, strain dnm1, active compounds read low 0.973 | locus YLL026W, active compounds read low 0.992 | locus YLL041C, strain sdh2, active compounds read low 0.985 | locus YLR027C, strain aat2, active compounds read low 0.999 | locus YLR039C, strain RIC1, active compounds read low 1.06 | locus YLR058C, strain SHM2, active compounds read low 1.01 | locus YLR102C, strain apc9, active compounds read low 0.998 | locus YLR113W, strain HOG1, active compounds read low 0.997 | locus YLR221C, strain rsa3, active compounds read low 1.05 | locus YLR258W, strain gsy2, active compounds read low 0.998 | locus YLR262C, strain YPT6 (second series), active compounds read low 0.979 | locus YLR262C, strain YPT6, active compounds read low 1.1 | locus YLR268W, strain sec22, active compounds read low 0.999 | locus YLR320W, strain mms22, active compounds read low 1.04 | locus YLR330W, strain CHS5, active compounds read low 1 | locus YLR342W, strain FKS1 (second series), active compounds read low 0.985 | locus YLR342W, strain FKS1, active compounds read low 0.995 | locus YLR357W, strain rsc2, active compounds read low 1.01 | locus YLR370C, strain arc18, active compounds read low 0.977 | locus YLR371W, strain rom2, active compounds read low 1.01 | locus YLR384C, strain iki3, active compounds read low 0.997 | locus YLR418C, strain cdc73, active compounds read low 1.03 | locus YML016C, strain PPZ1, active compounds read low 1.01 | locus YML032C, strain rad52, active compounds read low 1.01 | locus YML120C, strain ndi1, active compounds read low 0.973 | locus YML124C, strain tub3, active compounds read low 1.02 | locus YMR058W, strain fet3, active compounds read low 1 | locus YMR078C, strain ctf18, active compounds read low 1.02 | locus YMR125W, strain sto1, active compounds read low 0.951 | locus YMR129W, active compounds read low 0.989 | locus YMR205C, strain PFK2, active compounds read low 0.978 | locus YMR223W, strain ubp8, active compounds read low 1.01 | locus YMR231W, strain pep5, active compounds read low 1 | locus YMR263W, strain SAP30, active compounds read low 1.01 | locus YMR307W, strain GAS1, active compounds read low 0.982 | locus YNL067W, strain RPL9B, active compounds read low 1.03 | locus YNL071W, strain lat1, active compounds read low 0.987 | locus YNL128W, strain TEP1, active compounds read low 1 | locus YNL183C, strain NPR1, active compounds read low 0.939 | locus YNL209W, strain ssb2, active compounds read low 0.988 | locus YNL233W, strain BNI4, active compounds read low 0.981 | locus YNL248C, strain rpa49, active compounds read low 1.03 | locus YNL250W, strain rad50, active compounds read low 1.01 | locus YNL271C, strain bni1, active compounds read low 1.01 | locus YNL298W, strain CLA4, active compounds read low 1.01 | locus YNL307C, strain MCK1, active compounds read low 1 | locus YNL322C, strain KRE1 (second series), active compounds read low 1.02 | locus YNR049C, strain mso1, active compounds read low 0.974 | locus YNR052C, strain pop2, active compounds read low 1.02 | locus YOL012C, strain htz1 0.728 | locus YOL147C, strain pex11, active compounds read low 1.01 | locus YOR001W, strain rrp6, active compounds read low 1.04 | locus YOR061W, strain CKA2, active compounds read low 1 | locus YOR069W, strain VPS5, active compounds read low 0.998 | locus YOR070C, strain gyp1, active compounds read low 0.996 | locus YOR080W, strain dia2, active compounds read low 1 | locus YOR083W, strain WHI5, active compounds read low 0.954 | locus YOR106W, strain vam3, active compounds read low 0.938 | locus YOR136W, strain idh2, active compounds read low 1.02 | locus YOR144C, strain elg1, active compounds read low 1.01 | locus YOR184W, strain ser1, active compounds read low 1 | locus YOR231W, strain MKK1, active compounds read low 0.991 | locus YOR265W, strain rbl2, active compounds read low 0.989 | locus YOR270C, strain vph1, active compounds read low 0.966 | locus YOR290C, strain snf2, active compounds read low 0.907 | locus YOR316C, strain cot1, active compounds read low 1.01 | locus YPL051W, strain arl3, active compounds read low 1.01 | locus YPL055C, strain LGE1, active compounds read low 0.993 | locus YPL078C, strain atp4, active compounds read low 0.953 | locus YPL106C, strain sse1, active compounds read low 0.976 | locus YPL240C, strain hsp82, active compounds read low 1 | locus YPL256C, strain CLN2, active compounds read low 0.946 | locus YPR119W, strain clb2, active compounds read low 1.01 | locus YPR141C, strain kar3, active compounds read low 1.02 | locus YPR163C, strain tif3, active compounds read low 1.01 | locus YPR167C, strain met16, active compounds read low 1.01 | strain wtn01, active compounds read low 1

From PubChem BioAssay AID1159580 (chemical genetic matrix, 2015)
